Assay results taken from PubChem BioAssay (EPA / NIEHS).
Inconclusive results are not listed. Active and inactive are the calls of the source. The calls were made as follows: active = hit-call score of the fitted dose curve at least 0.9, where 1 is the maximum; inconclusive = response in the unintended direction; inactive = score below 0.9.

The compounds below were run against Steroid hormone receptor ERR1 (Homo sapiens) (UniProt P11474) (assay: ATG_ERRa_TRANS: Attagene TRANS-FACTORIAL HepG2 Assay for human Estrogen-Related Receptor alpha (ERRa) (AID 2282971)). Conditions: HepG2 Attagene TRANS reporter, ERRa transactivation.
Chain of Steroid hormone receptor ERR1 (Homo sapiens) (P11474 whole entry, looked up): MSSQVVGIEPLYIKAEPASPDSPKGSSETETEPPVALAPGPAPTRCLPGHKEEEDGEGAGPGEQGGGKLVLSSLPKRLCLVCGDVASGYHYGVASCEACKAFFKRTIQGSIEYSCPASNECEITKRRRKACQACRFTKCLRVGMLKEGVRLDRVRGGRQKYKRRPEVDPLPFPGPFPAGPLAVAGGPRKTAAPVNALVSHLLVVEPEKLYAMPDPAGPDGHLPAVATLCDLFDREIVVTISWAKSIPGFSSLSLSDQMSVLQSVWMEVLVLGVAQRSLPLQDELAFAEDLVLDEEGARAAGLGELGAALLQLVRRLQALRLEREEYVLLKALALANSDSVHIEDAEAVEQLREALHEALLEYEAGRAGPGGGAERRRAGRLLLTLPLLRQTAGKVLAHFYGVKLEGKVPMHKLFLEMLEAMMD
Protocol: ATG_TRANS is a cell-based, multiplexed-readout assay that uses HepG2, a human liver cell line, with measurements taken at 24 hours after chemical dosing in a 24-well plate.ATG_ERRa_TRANS is one of 30 assay component(s) measured or calculated from the ATG_TRANS assay. It is designed to make measurements of mRNA induction, a form of inducible reporter, as detected with fluorescence intensity signals by Reverse transcription polymerase chain reaction (RT-PCR) and Capillary electrophoresis technology.Data from the assay component ATG_ERRa_TRANS was analyzed into 1 assay endpoint. This assay endpoint, ATG_ERRa_TRANS, was analyzed in the positive analysis fitting direction relative to DMSO as the negative control and baseline of activity. Using a type of inducible reporter, measures of mRNA for gain-of-signal activity can be used to understand the reporter gene at the transcription factor-level as they relate to the gene ESRRA. Furthermore, this assay endpoint can be referred to as a primary readout, because this assay has produced multiple assay endpoints where this one serves a reporter gene function. To generalize the intended target to other relatable targets, this assay endpoint is annotated to the nuclear receptor intended target family, where the subfamily is steroidal.
Human liver HepG2 cells are transiently transfected with multiple reporter transcription units (MRTUs) in 6-well plates using FuGene 6 reagent (Roche; 3 ml FuGene/1 mg DNA). The MRTU constructs are regulated by a cis-regulating element (promoter). […] A major difference between the CIS and TRANS system is that in CIS activities of endogenous TFs are measured, whereas the TRANS assay evaluates changes in activities of exogenous, chimeric NR-Gal4 proteins. […] At the end of 24 hour incubation, total RNA was isolated using TriZol reagent (Invitrogen). The isolated RNA is then reverse-transcribed using oligo(dT) primer and Mo-MLV reverse transcriptase (Invitrogen) with DNAse I (Ambion) treatment for 30 min. The one-tenth of the produced cDNA was amplified by PCR using Taq DNA polymerase (Invitrogen) and two reporter sequence-specific primers. The PCR products were fluorescently labeled by primer extension with 6-arboxyfluorescein (6-FAM) 5'-labeled reporter sequence-specific primer (2 min at 95 C, 20 s at 68 C and 10 min at 72 C) and these products were digested with 5U of HpaI (New England Biolabs) for 2h at 37 C. The fragments were purified using Qiaquick PCR columns (Qiagen), analyzed on an ABI 3130xL genetic analyzer (Applied Biosystems) with peak positions identified by using a set of X-rhodamine (ROX)-labeled MapMarker1000 molecular weight standards (BioVentures). The raw capillary electrophoresis data was processed using Attagraph software (Attagene).
In the case of NC(=O)Nc1ccc(Cl)cc1, the outcome is reported as “inactive”.
For CCCC(=O)OCCC(C)CCC=C(C)C (stereo not given), the outcome was “inactive”.
In the case of O=C1OC2(c3cc(Br)c(O)c(Br)c3Oc3c2cc(Br)c(O)c3Br)c2c(Cl)c(Cl)c(Cl)c(Cl)c21, the outcome is reported as “inactive”.
With CC(=O)OCC=Cc1ccccc1 the outcome was “inactive”.
With CNC[C@H](O)c1cccc(O)c1 the outcome was “inactive”.
In the case of CC(C#N)(CCC(=O)O)N=NC(C)(C#N)CCC(=O)O (stereo not given), the outcome is reported as “inactive”.
For COc1ccc(Cl)cc1C, the outcome was “inactive”.
For COC(=O)OC, the outcome was “inactive”.
For CCN(CC)CCOC(=O)c1ccc(N)cc1, the outcome was “inactive”.
CCCCCC(=O)OCCc1ccccc1 was tested, and the outcome was “inactive”.
In the case of CCc1ccc(C=O)cc1, the outcome is reported as “inactive”.
NCCOCCO was tested, and the outcome was “inactive”.
In the case of C=CC(C)(CCC=C(C)C)OC=O (stereo not given), the outcome is reported as “inactive”.
N#Cc1ccccc1 was tested, and the outcome was “inactive”.
With CCCCCOC(=O)CCC the outcome was “inactive”.
CC1CCC(C(C)CS)CC1S (stereo not given) was tested, and the outcome was “inactive”.
With CC1(C)C(=O)N(Br)C(=O)N1Cl the outcome was “inactive”.
COCCCOc1ccnc(CS(=O)c2nc3ccccc3[nH]2)c1C (stereo not given) was tested, and the outcome was “inactive”.
In the case of O=C(O)C[C@H](O)C[C@H](O)/C=C/c1c(C2CC2)nc2ccccc2c1-c1ccc(F)cc1, the outcome is reported as “inactive”.
With O=[N+]([O-])c1cc(C(F)(F)F)ccc1Cl the outcome was “inactive”.
O=C(COc1ccc(Cl)cc1)N1CCN(Cc2ccc3c(c2)OCO3)CC1 was tested, and the outcome was “inactive”.
CC(=O)O[C@H](CC(=O)[O-])C[N+](C)(C)C was tested, and the outcome was “inactive”.
With COc1ccc(Nc2ccccc2)c(C)c1 the outcome was “inactive”.
With CC[C@]12CCCN3CCc4c(n(c5ccccc45)[C@@](O)(C(=O)OC)C1)[C@@H]32 the outcome was “inactive”.
With CC(C)=CCO the outcome was “inactive”.
In the case of CCCC/C=C\CCCCCCCCCC=O, the outcome is reported as “inactive”.
With CC(C)c1cccc(O)c1 the outcome was “inactive”.
In the case of CCn1c2ccccc2c2cc(N)ccc21, the outcome is reported as “inactive”.
For O=CCCc1ccccc1, the outcome was “inactive”.
For CCCCCCOC(=O)CC, the outcome was “inactive”.
With O=C(O)CN(CCN(CC(=O)O)CC(=O)O)CCN(CC(=O)O)CC(=O)O the outcome was “inactive”.
NCCCCCCN was tested, and the outcome was “inactive”.
With Nc1cc([N+](=O)[O-])ccc1O the outcome was “inactive”.
For CCCCCCCCC=O, the outcome was “inactive”.
With Nc1cc([N+](=O)[O-])ccc1Cl the outcome was “inactive”.
CCc1c(C)cc(N)c(CC)c1N was tested, and the outcome was “inactive”.
With CC(C)(C)c1n[nH]c(=S)n(N)c1=O the outcome was “inactive”.
With CC(C)(C#N)c1cc(Cn2cncn2)cc(C(C)(C)C#N)c1 the outcome was “inactive”.
For OCCOc1cccc(OCCO)c1, the outcome was “inactive”.
In the case of Nc1cccc(S(=O)(=O)c2cccc(N)c2)c1, the outcome is reported as “inactive”.
